Data published in ChEMBL document CHEMBL3988442, “University of Dundee, Small-Polar-MMV Screening Library” (2021).

molecular target: T1, Aspartate--tRNA(Asp/Asn) ligase (Mycobacterium tuberculosis (strain ATCC 25618 / H37Rv)) (UniProt P9WFW3); experiment: Assay for Asp RNA synthetase-1 from Mycobacterium tuberculosis; format: functional; parameters: scale not given: direction of the effect not stated beside the values; conditions: 30 µM; also: in the data most compounds retested in dose-response had high values
T1 sequence (whole entry): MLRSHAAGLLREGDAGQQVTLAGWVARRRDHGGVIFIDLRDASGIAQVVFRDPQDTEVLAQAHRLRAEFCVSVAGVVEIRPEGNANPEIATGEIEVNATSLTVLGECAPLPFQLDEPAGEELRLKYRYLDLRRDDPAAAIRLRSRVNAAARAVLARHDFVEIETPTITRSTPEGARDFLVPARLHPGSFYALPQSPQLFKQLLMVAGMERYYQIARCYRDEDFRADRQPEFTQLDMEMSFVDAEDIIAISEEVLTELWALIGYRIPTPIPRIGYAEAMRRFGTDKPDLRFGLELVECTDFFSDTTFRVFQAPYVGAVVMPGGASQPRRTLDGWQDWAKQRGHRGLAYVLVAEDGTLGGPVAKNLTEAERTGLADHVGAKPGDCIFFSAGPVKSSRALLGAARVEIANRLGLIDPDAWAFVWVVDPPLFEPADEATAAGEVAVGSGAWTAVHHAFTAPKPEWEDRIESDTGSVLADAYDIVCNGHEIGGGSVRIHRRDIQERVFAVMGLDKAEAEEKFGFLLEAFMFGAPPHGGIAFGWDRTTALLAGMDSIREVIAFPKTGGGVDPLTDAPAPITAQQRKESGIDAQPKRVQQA

SMILES | Percent Effect [%]
CSc1ncccc1C(=O)N1C[C@H]2CC[C@@H]1CN(c1cnccn1)C2 | 7.16
Cn1cccc1C(=O)N1CCN(Cc2ccncc2)c2ncccc2C1 | 0.0582
NC(=O)C1CCN(Cn2nc(-c3ccc(F)cc3)oc2=O)CC1 | 4.96
CC(CCN1CCn2nc(CNC(=O)N(C)C)cc2C1)c1ccccc1 (stereo not given) | -3.2
OCCN1CCOC2(CCCN(c3cccc(F)c3)C2)C1 (stereo not given) | -3.25
CCN(Cc1cccc2c1OCO2)C(=O)NC1CC1 | -0.162
Cc1ccccc1CC(=O)N(C)C1CCN(c2ccccn2)CC1 | -1.19
CC(C(=O)NCCCn1ccnc1)n1cc(Br)cn1 (stereo not given) | 3.33
CCOc1cc(C(=O)N2CCCC(n3cncn3)C2)ccc1C (stereo not given) | 1.17
Cn1nccc1C1CCN(Cc2csc(-c3ncccn3)n2)CC1 | 5.92
O=C(CSc1ncccn1)N1C[C@H]2CC[C@@H]1CN(Cc1ccncc1)C2 | 3.45
Cc1nc(CN(C)C2CCN(Cc3ccc4ccccc4n3)C2)no1 (stereo not given) | 3.73
O=C(CCCOc1ccc(F)cc1F)N1CCCC1Cn1cccn1 (stereo not given) | -7.61
Cc1nc(CN2CC3(CCN(c4ncc(F)cn4)C3)CC2=O)cs1 (stereo not given) | 3.16
Cc1cc(CN(C)Cc2cc3c(cc2OC(F)F)OCO3)on1 | 4.16
Cc1cnn(C2CCCN(C(=O)c3cccc(Cn4ccnc4)c3)C2)c1 (stereo not given) | 0.538
CC(=O)N1CCOC(c2cc(N3CC(O)C3)nc(C)n2)C1 (stereo not given) | -3.6
Cc1ccc(C(=O)Nc2cn[nH]c2)cc1C | -2.79
COc1cccc(CN(C)Cc2cccc(C#N)c2)c1OC | -1.23
N#Cc1cccc(S(=O)(=O)NC(=O)COC2CCCC2)c1 | 1.85

SMILES | Percent Effect [%]
CC(C)c1noc(C(C)N2CCN(CCN3CCCC3=O)CC2)n1 (stereo not given) | 1.45
CC(O)CN1CCN(C(=O)c2ccc(Cn3cccn3)cc2)CC1 (stereo not given) | 5.51
COC(=O)c1cccn1C1CCN(C(=O)c2cn[nH]c2C)CC1 | -3.31
CCOc1ncccc1NC(=O)c1sccc1C | -0.501
CCn1nnc2c1C(COC)CN(Cc1cccs1)C2 (stereo not given) | -3.5
Cc1csc(N2CCCN(C(=O)C(C)n3ccnc3)CC2)n1 (stereo not given) | 1.2
Cn1ccc(-c2cc(C(=O)N3CCOCC3)c3ccccn23)n1 | 3.13
Cc1cc(C)c2c(OCC(=O)NC(C)C)nn(C)c2n1 | -1.15
Cc1cc(C(=O)NC2CCc3nc(C)cn3C2)[nH]n1 (stereo not given) | -3.72
Cc1cc(-c2cnc(NC3CCCC3)nc2-c2ccoc2C)on1 | 3.94
Cc1ncc(S(C)(=O)=O)c(C2CCCNC2)n1 (stereo not given) | 0.276
Oc1ccc(N2CCN(Cc3cc4c(cc3Br)OCCO4)CC2)cc1 | 4.07
CN1CC(=O)N(c2cccnc2)CC12CCN(C(=O)C1CCCCC1)C2 (stereo not given) | 6.7
CC(NC(=O)CNCCn1cccn1)c1ccc2c(c1)OCCO2 (stereo not given) | -3.06
Cc1noc(C2CCN(C(=O)c3c(C)noc3C)CC2)n1 | 0.55
CCC(C)[C@H](NC(=O)c1cc(Br)ccc1-n1cnnn1)C(=O)OC (stereo not given in full) | -2
Cc1ccc(F)cc1S(=O)(=O)NCc1cccnc1N(C)C | 4.75
CCc1n[nH]c(C2CN(C(=O)c3cc4c(s3)CCCC4)CCO2)n1 (stereo not given) | -1.69
Cc1cnn(CCC(=O)N2CCCN(c3ncccc3C#N)CC2)c1 | -6.54
CN(Cc1ccccn1)C1COC2(CCN(Cc3cccnc3)CC2)C1 (stereo not given) | -2.07

molecular target: Shiga toxin 2 (Escherichia coli O157:H7) (UniProt P09385+P09386); experiment: E. coli 0.157:H7 Shiga Toxin SOP - stx2 screening assay; format: functional; parameters: scale not given: direction of the effect not stated beside the values; conditions: 30 µM

SMILES | Percent Effect [%]
CSc1ncccc1C(=O)N1C[C@H]2CC[C@@H]1CN(c1cnccn1)C2 | -42.6
Cn1cccc1C(=O)N1CCN(Cc2ccncc2)c2ncccc2C1 | -10
NC(=O)C1CCN(Cn2nc(-c3ccc(F)cc3)oc2=O)CC1 | -69.6
CC(CCN1CCn2nc(CNC(=O)N(C)C)cc2C1)c1ccccc1 (stereo not given) | -1.92
OCCN1CCOC2(CCCN(c3cccc(F)c3)C2)C1 (stereo not given) | -15.9
CCN(Cc1cccc2c1OCO2)C(=O)NC1CC1 | -11
Cc1ccccc1CC(=O)N(C)C1CCN(c2ccccn2)CC1 | 6.11
CC(C(=O)NCCCn1ccnc1)n1cc(Br)cn1 (stereo not given) | -54.3
CCOc1cc(C(=O)N2CCCC(n3cncn3)C2)ccc1C (stereo not given) | 17.5
Cn1nccc1C1CCN(Cc2csc(-c3ncccn3)n2)CC1 | -10.6
O=C(CSc1ncccn1)N1C[C@H]2CC[C@@H]1CN(Cc1ccncc1)C2 | -26.2
Cc1nc(CN(C)C2CCN(Cc3ccc4ccccc4n3)C2)no1 (stereo not given) | -68.9
O=C(CCCOc1ccc(F)cc1F)N1CCCC1Cn1cccn1 (stereo not given) | 17.6
Cc1nc(CN2CC3(CCN(c4ncc(F)cn4)C3)CC2=O)cs1 (stereo not given) | -4.09
Cc1cc(CN(C)Cc2cc3c(cc2OC(F)F)OCO3)on1 | 19.4
Cc1cnn(C2CCCN(C(=O)c3cccc(Cn4ccnc4)c3)C2)c1 (stereo not given) | -30.9
CC(=O)N1CCOC(c2cc(N3CC(O)C3)nc(C)n2)C1 (stereo not given) | 6.14
Cc1ccc(C(=O)Nc2cn[nH]c2)cc1C | 16.5
COc1cccc(CN(C)Cc2cccc(C#N)c2)c1OC | 14.1
N#Cc1cccc(S(=O)(=O)NC(=O)COC2CCCC2)c1 | -31

SMILES | Percent Effect [%]
CC(C)c1noc(C(C)N2CCN(CCN3CCCC3=O)CC2)n1 (stereo not given) | 17.6
CC(O)CN1CCN(C(=O)c2ccc(Cn3cccn3)cc2)CC1 (stereo not given) | 14.6
COC(=O)c1cccn1C1CCN(C(=O)c2cn[nH]c2C)CC1 | -8.31
CCOc1ncccc1NC(=O)c1sccc1C | -11.1
CCn1nnc2c1C(COC)CN(Cc1cccs1)C2 (stereo not given) | 5.25
Cc1csc(N2CCCN(C(=O)C(C)n3ccnc3)CC2)n1 (stereo not given) | -6.32
Cn1ccc(-c2cc(C(=O)N3CCOCC3)c3ccccn23)n1 | -17.8
Cc1cc(C)c2c(OCC(=O)NC(C)C)nn(C)c2n1 | -0.409
Cc1cc(C(=O)NC2CCc3nc(C)cn3C2)[nH]n1 (stereo not given) | -2.92
Cc1cc(-c2cnc(NC3CCCC3)nc2-c2ccoc2C)on1 | -25.8
Cc1ncc(S(C)(=O)=O)c(C2CCCNC2)n1 (stereo not given) | -2.77
Oc1ccc(N2CCN(Cc3cc4c(cc3Br)OCCO4)CC2)cc1 | 6.03
CN1CC(=O)N(c2cccnc2)CC12CCN(C(=O)C1CCCCC1)C2 (stereo not given) | -1.32
CC(NC(=O)CNCCn1cccn1)c1ccc2c(c1)OCCO2 (stereo not given) | 8.04
Cc1noc(C2CCN(C(=O)c3c(C)noc3C)CC2)n1 | -6.04
CCC(C)[C@H](NC(=O)c1cc(Br)ccc1-n1cnnn1)C(=O)OC (stereo not given in full) | -22.1
Cc1ccc(F)cc1S(=O)(=O)NCc1cccnc1N(C)C | -16.9
CCc1n[nH]c(C2CN(C(=O)c3cc4c(s3)CCCC4)CCO2)n1 (stereo not given) | 4.53
Cc1cnn(CCC(=O)N2CCCN(c3ncccc3C#N)CC2)c1 | -34.1
CN(Cc1ccccn1)C1COC2(CCN(Cc3cccnc3)CC2)C1 (stereo not given) | -24.6
